From ChEMBL document CHEMBL2218924, “A broad activity screen in support of a chemogenomic map for kinase signalling research and drug discovery” (Biochem J, 2013) come the findings set out here.

For experiment [1], the target named is Tyrosine-protein kinase SYK (Homo sapiens) (UniProt P43405). The conditions noted are these: at 10 µM.
Experiment [2] concerns the target T1, Mitogen-activated protein kinase kinase kinase 7 (Homo sapiens) (UniProt O43318).
T1 sequence (whole entry): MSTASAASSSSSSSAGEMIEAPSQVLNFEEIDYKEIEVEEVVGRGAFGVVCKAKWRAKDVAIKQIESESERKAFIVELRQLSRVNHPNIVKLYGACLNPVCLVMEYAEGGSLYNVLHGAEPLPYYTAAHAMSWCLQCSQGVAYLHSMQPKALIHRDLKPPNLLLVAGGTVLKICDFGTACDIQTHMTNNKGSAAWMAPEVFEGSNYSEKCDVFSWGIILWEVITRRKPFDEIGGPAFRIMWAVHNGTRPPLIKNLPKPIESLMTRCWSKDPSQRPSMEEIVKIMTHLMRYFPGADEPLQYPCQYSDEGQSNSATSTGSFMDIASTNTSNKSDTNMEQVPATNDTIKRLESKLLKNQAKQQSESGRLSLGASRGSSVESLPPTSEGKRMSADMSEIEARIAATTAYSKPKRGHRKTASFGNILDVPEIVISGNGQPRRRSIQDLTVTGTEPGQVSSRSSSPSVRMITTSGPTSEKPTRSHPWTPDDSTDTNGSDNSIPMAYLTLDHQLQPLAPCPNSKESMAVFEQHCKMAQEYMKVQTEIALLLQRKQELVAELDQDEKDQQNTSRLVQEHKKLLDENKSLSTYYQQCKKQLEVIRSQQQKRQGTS
The conditions noted are these: at 10 µM.

For experiment [3], the target named is T2, Serine/threonine-protein kinase TAO3 (Homo sapiens) (UniProt Q9H2K8).
T2 sequence (whole entry): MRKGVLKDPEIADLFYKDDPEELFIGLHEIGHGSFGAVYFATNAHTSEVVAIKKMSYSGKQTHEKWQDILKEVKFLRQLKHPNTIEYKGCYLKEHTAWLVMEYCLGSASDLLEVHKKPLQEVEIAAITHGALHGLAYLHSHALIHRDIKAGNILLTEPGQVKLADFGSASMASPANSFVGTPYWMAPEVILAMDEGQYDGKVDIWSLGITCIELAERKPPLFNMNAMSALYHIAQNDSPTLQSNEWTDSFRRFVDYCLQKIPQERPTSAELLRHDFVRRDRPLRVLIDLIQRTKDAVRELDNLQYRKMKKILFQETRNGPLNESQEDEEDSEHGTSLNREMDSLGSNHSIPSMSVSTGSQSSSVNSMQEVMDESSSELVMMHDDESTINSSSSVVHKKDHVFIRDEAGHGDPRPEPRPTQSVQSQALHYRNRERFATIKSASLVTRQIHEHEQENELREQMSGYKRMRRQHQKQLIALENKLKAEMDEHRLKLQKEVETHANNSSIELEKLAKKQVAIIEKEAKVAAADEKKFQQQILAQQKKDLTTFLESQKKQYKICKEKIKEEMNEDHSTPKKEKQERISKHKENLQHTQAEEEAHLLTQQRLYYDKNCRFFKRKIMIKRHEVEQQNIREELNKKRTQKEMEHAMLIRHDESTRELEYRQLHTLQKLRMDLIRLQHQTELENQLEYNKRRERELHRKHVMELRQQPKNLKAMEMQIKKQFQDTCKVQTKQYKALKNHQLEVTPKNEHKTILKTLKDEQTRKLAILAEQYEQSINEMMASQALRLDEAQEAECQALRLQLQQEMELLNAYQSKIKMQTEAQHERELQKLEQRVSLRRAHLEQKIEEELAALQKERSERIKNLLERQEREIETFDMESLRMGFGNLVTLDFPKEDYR
The conditions noted are these: at 1 µM.

Experiment [4] has as its target T2, Serine/threonine-protein kinase TAO3 (Homo sapiens). As to conditions: at 10 µM.
For experiment [5], the target named is T3, Serine/threonine-protein kinase TBK1 (Homo sapiens) (UniProt Q9UHD2).
T3 sequence (whole entry): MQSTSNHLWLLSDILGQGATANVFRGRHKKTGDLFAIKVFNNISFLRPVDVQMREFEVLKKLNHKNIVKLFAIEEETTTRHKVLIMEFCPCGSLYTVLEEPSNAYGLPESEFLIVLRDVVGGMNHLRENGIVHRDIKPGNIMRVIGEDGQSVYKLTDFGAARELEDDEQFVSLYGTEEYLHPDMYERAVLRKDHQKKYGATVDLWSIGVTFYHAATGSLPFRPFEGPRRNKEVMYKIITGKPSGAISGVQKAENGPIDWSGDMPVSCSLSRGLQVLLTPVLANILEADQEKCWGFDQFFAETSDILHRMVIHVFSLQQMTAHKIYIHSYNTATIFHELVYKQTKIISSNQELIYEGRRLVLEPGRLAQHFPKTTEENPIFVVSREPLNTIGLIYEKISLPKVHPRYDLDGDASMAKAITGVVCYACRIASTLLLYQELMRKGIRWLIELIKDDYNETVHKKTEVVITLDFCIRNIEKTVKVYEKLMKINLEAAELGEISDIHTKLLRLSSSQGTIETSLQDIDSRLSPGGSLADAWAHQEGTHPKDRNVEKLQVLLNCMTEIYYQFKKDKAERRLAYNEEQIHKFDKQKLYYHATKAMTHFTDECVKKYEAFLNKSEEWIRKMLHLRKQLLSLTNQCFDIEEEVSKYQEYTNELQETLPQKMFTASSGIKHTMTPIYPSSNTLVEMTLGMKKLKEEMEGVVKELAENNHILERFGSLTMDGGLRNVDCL
The conditions noted are these: at 1 µM.

Experiment [6] has as its target T3, Serine/threonine-protein kinase TBK1 (Homo sapiens). The conditions noted are these: at 10 µM.
The target of experiment [7] is T4, TGF-beta receptor type-1 (Homo sapiens) (UniProt P36897).
T4 sequence (whole entry): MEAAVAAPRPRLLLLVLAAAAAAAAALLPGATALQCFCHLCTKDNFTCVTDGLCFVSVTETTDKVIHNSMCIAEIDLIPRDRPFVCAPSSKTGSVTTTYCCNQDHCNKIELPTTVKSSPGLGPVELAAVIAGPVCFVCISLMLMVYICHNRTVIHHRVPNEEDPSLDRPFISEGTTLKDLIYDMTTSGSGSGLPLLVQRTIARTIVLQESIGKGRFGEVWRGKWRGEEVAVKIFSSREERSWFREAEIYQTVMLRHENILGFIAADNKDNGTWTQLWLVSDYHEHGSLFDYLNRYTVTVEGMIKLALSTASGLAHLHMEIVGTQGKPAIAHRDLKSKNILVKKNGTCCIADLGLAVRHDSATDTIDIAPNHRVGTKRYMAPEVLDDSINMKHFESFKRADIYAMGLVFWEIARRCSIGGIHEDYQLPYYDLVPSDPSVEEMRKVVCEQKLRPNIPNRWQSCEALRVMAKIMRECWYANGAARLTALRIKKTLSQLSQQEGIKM
As to conditions: at 1 µM.

Experiment [8] addresses T4, TGF-beta receptor type-1 (Homo sapiens). The conditions noted are these: at 10 µM.
In experiment [9] the target is T5, Inhibitor of nuclear factor kappa-B kinase subunit alpha (Homo sapiens) (UniProt O15111).
T5 sequence (whole entry): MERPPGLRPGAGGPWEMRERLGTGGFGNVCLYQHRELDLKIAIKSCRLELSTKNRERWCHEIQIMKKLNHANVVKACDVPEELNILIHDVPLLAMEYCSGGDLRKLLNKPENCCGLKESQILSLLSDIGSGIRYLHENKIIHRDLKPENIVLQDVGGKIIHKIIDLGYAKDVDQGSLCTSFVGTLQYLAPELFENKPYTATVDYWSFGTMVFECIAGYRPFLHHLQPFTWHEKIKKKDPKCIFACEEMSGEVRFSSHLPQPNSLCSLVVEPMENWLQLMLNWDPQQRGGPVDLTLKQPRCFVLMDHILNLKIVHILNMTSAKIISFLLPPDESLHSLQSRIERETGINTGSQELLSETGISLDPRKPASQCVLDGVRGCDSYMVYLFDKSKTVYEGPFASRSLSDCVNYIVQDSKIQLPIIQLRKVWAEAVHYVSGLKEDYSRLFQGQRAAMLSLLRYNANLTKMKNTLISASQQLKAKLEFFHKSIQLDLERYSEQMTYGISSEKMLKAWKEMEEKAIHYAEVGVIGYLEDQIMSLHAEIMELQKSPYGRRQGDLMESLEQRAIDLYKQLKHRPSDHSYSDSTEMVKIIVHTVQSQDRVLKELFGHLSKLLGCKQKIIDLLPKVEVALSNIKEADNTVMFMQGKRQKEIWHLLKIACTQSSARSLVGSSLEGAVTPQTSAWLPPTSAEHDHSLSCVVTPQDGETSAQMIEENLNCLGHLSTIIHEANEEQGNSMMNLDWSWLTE
As to conditions: at 1 µM.

For experiment [10], the target named is T5, Inhibitor of nuclear factor kappa-B kinase subunit alpha (Homo sapiens). As to conditions: at 10 µM.
Experiment [11] deals with T6, Inhibitor of nuclear factor kappa-B kinase subunit beta (Homo sapiens) (UniProt O14920).
T6 sequence (whole entry): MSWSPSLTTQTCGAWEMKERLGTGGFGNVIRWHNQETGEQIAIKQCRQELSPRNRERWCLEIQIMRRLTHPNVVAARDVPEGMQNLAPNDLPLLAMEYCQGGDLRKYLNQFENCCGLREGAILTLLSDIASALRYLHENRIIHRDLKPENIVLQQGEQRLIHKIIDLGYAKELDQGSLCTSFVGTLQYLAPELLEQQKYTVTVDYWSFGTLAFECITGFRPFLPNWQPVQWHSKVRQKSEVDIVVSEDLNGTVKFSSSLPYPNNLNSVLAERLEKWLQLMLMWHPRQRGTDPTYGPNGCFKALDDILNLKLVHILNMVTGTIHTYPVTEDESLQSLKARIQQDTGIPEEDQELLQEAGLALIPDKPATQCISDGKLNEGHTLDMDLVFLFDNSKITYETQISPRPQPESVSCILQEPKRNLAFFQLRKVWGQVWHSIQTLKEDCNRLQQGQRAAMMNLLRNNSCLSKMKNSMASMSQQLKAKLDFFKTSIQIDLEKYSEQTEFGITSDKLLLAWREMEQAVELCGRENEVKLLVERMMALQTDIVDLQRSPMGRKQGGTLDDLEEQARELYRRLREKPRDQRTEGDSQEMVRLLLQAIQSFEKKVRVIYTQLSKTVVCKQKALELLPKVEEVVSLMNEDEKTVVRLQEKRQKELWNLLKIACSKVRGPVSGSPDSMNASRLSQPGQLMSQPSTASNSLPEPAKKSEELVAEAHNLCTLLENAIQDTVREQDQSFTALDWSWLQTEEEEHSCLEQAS
The conditions noted are these: at 1 µM.

In experiment [12] the target is T6, Inhibitor of nuclear factor kappa-B kinase subunit beta (Homo sapiens). As to conditions: at 10 µM.
In experiment [13] the target is Insulin receptor (Homo sapiens) (UniProt P06213). As to conditions: at 1 µM.

Molecules are shown by their SMILES.

Chain of Insulin receptor (Homo sapiens) (P06213 28-758 limits assumed): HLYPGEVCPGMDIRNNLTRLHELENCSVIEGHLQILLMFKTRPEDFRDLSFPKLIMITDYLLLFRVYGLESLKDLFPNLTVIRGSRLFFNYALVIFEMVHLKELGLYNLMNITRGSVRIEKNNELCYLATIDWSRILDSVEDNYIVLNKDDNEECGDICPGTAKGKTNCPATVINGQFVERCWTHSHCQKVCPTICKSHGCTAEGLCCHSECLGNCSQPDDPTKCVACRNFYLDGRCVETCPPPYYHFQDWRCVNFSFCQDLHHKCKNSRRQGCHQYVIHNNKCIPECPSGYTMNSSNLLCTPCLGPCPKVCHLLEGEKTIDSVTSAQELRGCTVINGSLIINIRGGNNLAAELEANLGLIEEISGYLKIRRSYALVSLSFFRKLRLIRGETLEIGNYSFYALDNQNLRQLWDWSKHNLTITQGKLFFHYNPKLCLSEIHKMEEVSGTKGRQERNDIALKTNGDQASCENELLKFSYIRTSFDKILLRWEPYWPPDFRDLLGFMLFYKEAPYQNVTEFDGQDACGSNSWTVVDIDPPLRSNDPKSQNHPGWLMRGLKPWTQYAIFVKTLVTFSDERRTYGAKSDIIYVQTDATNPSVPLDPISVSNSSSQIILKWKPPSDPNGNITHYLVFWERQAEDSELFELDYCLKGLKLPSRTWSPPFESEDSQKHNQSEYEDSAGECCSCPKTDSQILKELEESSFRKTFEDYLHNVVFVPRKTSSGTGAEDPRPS
Chain of Insulin receptor (Homo sapiens) (P06213 763-1382 limits assumed): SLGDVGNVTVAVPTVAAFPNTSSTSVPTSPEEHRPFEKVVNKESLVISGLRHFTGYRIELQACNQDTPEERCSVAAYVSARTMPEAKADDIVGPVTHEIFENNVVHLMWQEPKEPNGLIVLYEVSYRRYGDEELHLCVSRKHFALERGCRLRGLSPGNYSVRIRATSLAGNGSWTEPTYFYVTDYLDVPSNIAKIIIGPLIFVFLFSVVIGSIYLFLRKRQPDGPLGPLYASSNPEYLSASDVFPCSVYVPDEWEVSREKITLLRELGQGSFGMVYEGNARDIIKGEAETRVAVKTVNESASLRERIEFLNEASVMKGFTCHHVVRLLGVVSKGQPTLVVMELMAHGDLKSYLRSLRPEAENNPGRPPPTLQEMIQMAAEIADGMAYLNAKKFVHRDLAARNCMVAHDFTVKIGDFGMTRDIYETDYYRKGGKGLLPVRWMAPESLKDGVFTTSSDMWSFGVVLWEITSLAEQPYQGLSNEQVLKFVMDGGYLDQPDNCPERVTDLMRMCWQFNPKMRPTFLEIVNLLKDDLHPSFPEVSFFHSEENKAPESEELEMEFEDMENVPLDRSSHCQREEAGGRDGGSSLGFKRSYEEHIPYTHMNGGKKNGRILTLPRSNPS

In the case of `N#Cc1cnc2cnc(NCc3cccnc3)cc2c1Nc1ccc(F)c(Cl)c1`, the residual activity in [1] stood at 2%; in experiment [2], 87%; in experiment [3], 18%; in [4] it was 7%; in experiment [5], 5%; in [6], 2%. Besides, the residual activity in [7] worked out at 126%; in [8], 123%; in [9] it was 74%; in experiment [10], 58%; in [11], 84%; in experiment [12], 74%. Moreover, the residual activity in experiment [13] amounted to 136%.
